The supplement of paper PMC7765376
The full ranking holds about 1,500 compounds; the median of “Excess HSA synergy score (sum over dose matrix of excess over highest single agent)” is about 43, and the lowest 2% start at about -900. For the sample, the lowest values were picked, then their nearest neighbours and some compounds at random.

Tested on: PEO-1
Assay: Excess HSA synergy score (sum over dose matrix of excess over highest single agent) (score (summed % response)); higher = less synergy / more antagonism (negative = synergy)
Conditions: 72 h, read-out: viability/apoptosis luminescence (CellTiter-Glo or Caspase3-Glo / not stated per table)
[1] = matrix design: 6x6, 5-fold dilutions (primary screen)

Row | Structure (SMILES) | Excess HSA synergy score [1] | Excess HSA synergy score (matrix design: 10x10, 9-step dilutions (confirmatory))
1 | CC(C)c1cc(C(=O)N2Cc3ccc(CN4CCN(C)CC4)cc3C2)c(O)cc1O [Onalespib] + CC[C@H](NC(=O)[C@H](C)NC)C(=O)N1C[C@@H](O)C[C@H]1Cc1c(-c2[nH]c3cc(F)ccc3c2C[C@@H]2C[C@H](O)CN2C(=O)[C@H](CC)NC(=O)[C@H](C)NC)[nH]c2cc(F)ccc12 [Birinapant] | 13.4 | –
2 | COc1cc2ncn(-c3cc(OCc4ccccc4S(C)(=O)=O)c(C#N)s3)c2cc1OC [IKK-3 Inhibitor IX] + CC[C@H](NC(=O)[C@H](C)NC)C(=O)N1C[C@@H](O)C[C@H]1Cc1c(-c2[nH]c3cc(F)ccc3c2C[C@@H]2C[C@H](O)CN2C(=O)[C@H](CC)NC(=O)[C@H](C)NC)[nH]c2cc(F)ccc12 [Birinapant] | 113 | –
3 | COc1cc2ncn(-c3cc(OCc4ccccc4C(F)(F)F)c(C(N)=O)s3)c2cc1OC + CC[C@H](NC(=O)[C@H](C)NC)C(=O)N1C[C@@H](O)C[C@H]1Cc1c(-c2[nH]c3cc(F)ccc3c2C[C@@H]2C[C@H](O)CN2C(=O)[C@H](CC)NC(=O)[C@H](C)NC)[nH]c2cc(F)ccc12 [Birinapant] | -51.1 | –
4 | Cc1cnc(Nc2ccc(F)cc2Cl)nc1-c1c[nH]c(C(=O)N[C@H](CO)c2cccc(Cl)c2)c1 + CC[C@H](NC(=O)[C@H](C)NC)C(=O)N1C[C@@H](O)C[C@H]1Cc1c(-c2[nH]c3cc(F)ccc3c2C[C@@H]2C[C@H](O)CN2C(=O)[C@H](CC)NC(=O)[C@H](C)NC)[nH]c2cc(F)ccc12 [Birinapant] | 192 | –
5 | CC(C)(C(=O)NCC(F)(F)C(F)(F)F)C(=O)N[C@@H]1C(=O)Nc2ccccc2-c2ccccc21 + CC[C@H](NC(=O)[C@H](C)NC)C(=O)N1C[C@@H](O)C[C@H]1Cc1c(-c2[nH]c3cc(F)ccc3c2C[C@@H]2C[C@H](O)CN2C(=O)[C@H](CC)NC(=O)[C@H](C)NC)[nH]c2cc(F)ccc12 [Birinapant] | -141 | –
6 | N#CC(c1ccnc(NCCc2cccnc2)n1)c1nc2ccccc2s1 (stereo unspecified) [JNK Inhibitor V] + CC[C@H](NC(=O)[C@H](C)NC)C(=O)N1C[C@@H](O)C[C@H]1Cc1c(-c2[nH]c3cc(F)ccc3c2C[C@@H]2C[C@H](O)CN2C(=O)[C@H](CC)NC(=O)[C@H](C)NC)[nH]c2cc(F)ccc12 [Birinapant] | -67.5 | –
7 | Cn1cc(-c2ccc3nnc(C(F)(F)c4ccc5ncccc5c4)n3n2)cn1 + CC[C@H](NC(=O)[C@H](C)NC)C(=O)N1C[C@@H](O)C[C@H]1Cc1c(-c2[nH]c3cc(F)ccc3c2C[C@@H]2C[C@H](O)CN2C(=O)[C@H](CC)NC(=O)[C@H](C)NC)[nH]c2cc(F)ccc12 [Birinapant] | 40.5 | –
8 | Cc1ccc(C(=O)Nc2cccc(C(F)(F)F)c2)cc1Nc1nc(-c2cccnc2)nc2c1cnn2C + CC[C@H](NC(=O)[C@H](C)NC)C(=O)N1C[C@@H](O)C[C@H]1Cc1c(-c2[nH]c3cc(F)ccc3c2C[C@@H]2C[C@H](O)CN2C(=O)[C@H](CC)NC(=O)[C@H](C)NC)[nH]c2cc(F)ccc12 [Birinapant] | -71.3 | –
9 | C[C@@H](Oc1cc(-n2cnc3ccc(CN4CCN(C)CC4)cc32)sc1C(N)=O)c1ccccc1C(F)(F)F + CC[C@H](NC(=O)[C@H](C)NC)C(=O)N1C[C@@H](O)C[C@H]1Cc1c(-c2[nH]c3cc(F)ccc3c2C[C@@H]2C[C@H](O)CN2C(=O)[C@H](CC)NC(=O)[C@H](C)NC)[nH]c2cc(F)ccc12 [Birinapant] | -274 | -1360
10 | Cc1c(-c2cccc3c(CCCOc4cccc5ccccc45)c(C(=O)O)n(Cc4cccnc4)c23)c(COc2ccc(N3CCN([S+](=O)([O-])N(C)C)CC3)cc2)nn1C + CC[C@H](NC(=O)[C@H](C)NC)C(=O)N1C[C@@H](O)C[C@H]1Cc1c(-c2[nH]c3cc(F)ccc3c2C[C@@H]2C[C@H](O)CN2C(=O)[C@H](CC)NC(=O)[C@H](C)NC)[nH]c2cc(F)ccc12 [Birinapant] | 51.7 | –
11 | Cc1ccccc1C(C(=O)NC1CCCCC1)N(C(=O)Cn1ccnc1C)c1cccc(F)c1 (stereo unspecified) + CC[C@H](NC(=O)[C@H](C)NC)C(=O)N1C[C@@H](O)C[C@H]1Cc1c(-c2[nH]c3cc(F)ccc3c2C[C@@H]2C[C@H](O)CN2C(=O)[C@H](CC)NC(=O)[C@H](C)NC)[nH]c2cc(F)ccc12 [Birinapant] | 12.3 | –
12 | CN1CCN(c2cccc(Nc3nc4c(-c5ccc(S(C)(=O)=O)cc5)cccn4n3)c2)CC1 + CC[C@H](NC(=O)[C@H](C)NC)C(=O)N1C[C@@H](O)C[C@H]1Cc1c(-c2[nH]c3cc(F)ccc3c2C[C@@H]2C[C@H](O)CN2C(=O)[C@H](CC)NC(=O)[C@H](C)NC)[nH]c2cc(F)ccc12 [Birinapant] | -105 | –
13 | Cc1ccc(F)c(NC(=O)Nc2ccc(-c3cccc4[nH]nc(N)c34)cc2)c1 [Linifanib] + CC[C@H](NC(=O)[C@H](C)NC)C(=O)N1C[C@@H](O)C[C@H]1Cc1c(-c2[nH]c3cc(F)ccc3c2C[C@@H]2C[C@H](O)CN2C(=O)[C@H](CC)NC(=O)[C@H](C)NC)[nH]c2cc(F)ccc12 [Birinapant] | -40 | –
14 | COc1ccc(-c2coc3cc(O)cc(O)c3c2=O)cc1 [Biochanin A] + CC[C@H](NC(=O)[C@H](C)NC)C(=O)N1C[C@@H](O)C[C@H]1Cc1c(-c2[nH]c3cc(F)ccc3c2C[C@@H]2C[C@H](O)CN2C(=O)[C@H](CC)NC(=O)[C@H](C)NC)[nH]c2cc(F)ccc12 [Birinapant] | 235 | –
15 | C[C@@H](O)[C@H](NC(=O)[C@@H]1CSSC[C@H](NC(=O)[C@H](N)Cc2ccccc2)C(=O)N[C@@H](Cc2ccc(O)cc2)C(=O)N[C@H](Cc2c[nH]c3ccccc23)C(=O)N[C@@H](CCCCN)C(=O)N1)C(N)=O + CC[C@H](NC(=O)[C@H](C)NC)C(=O)N1C[C@@H](O)C[C@H]1Cc1c(-c2[nH]c3cc(F)ccc3c2C[C@@H]2C[C@H](O)CN2C(=O)[C@H](CC)NC(=O)[C@H](C)NC)[nH]c2cc(F)ccc12 [Birinapant] | 120 | –
